Only some compounds are listed: those with a hit (about 0.77% of all), similar ones and a draw of the others.
NS1 inh: blocks influenza NS1 protein function | Potency, µM (highest dose often 46.1 µM), for the others: at the top dose activity, positive = more growth | actives 0.4% (n = 270,000); calls by dose curve; further: actives are rising curves; nearly all actives have a fitted effect of over 50% in size
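Recovery from NS1-induced slow growth read by OD600 in budding yeast switched to galactose assay medium (pH 6.0, -URA) at 1:100 dilution. Compound 23 nl per well; the matching strain lacking NS1 serves as control.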
Tb PYK inh: inhibitors of Trypanosoma brucei pyruvate kinase. Q57TT1. TbPYK enzyme, Kinase-Glo Plus ATP luminescence, 45 min. Potency, µM (titrated, usually from 76.8 µM), for inactives: at the top dose activity, negative = inhibition, most hits filed as inhibitors. actives 0.12% (n = 410,000); further: on the % scale 0 is the no-effect control and ±100 the full control effect; nearly all actives have a fitted effect of over 50% in size
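Enzyme and substrate buffer are dispensed first and compound is pin-transferred. ADP at 130 uM final then starts the reaction, which runs 45 min at room temperature. Detection reagent is added for 10 min before luminescence is imaged.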
LmPK inhibitor: blocks Leishmania mexicana pyruvate kinase activity | Q27686 | purified LmPK, Kinase-Glo ATP luminescence, 1 h | Potency, µM (titrated, usually from 57.5 µM), for inactives: at the highest dose activity change, negative = inhibition, most hits filed as inhibitors | actives 0.37% (n = 290,000); further: on the % scale 0 is the no-effect control and ±100 the full control effect
Target sequence (Q27686 whole entry, looked up): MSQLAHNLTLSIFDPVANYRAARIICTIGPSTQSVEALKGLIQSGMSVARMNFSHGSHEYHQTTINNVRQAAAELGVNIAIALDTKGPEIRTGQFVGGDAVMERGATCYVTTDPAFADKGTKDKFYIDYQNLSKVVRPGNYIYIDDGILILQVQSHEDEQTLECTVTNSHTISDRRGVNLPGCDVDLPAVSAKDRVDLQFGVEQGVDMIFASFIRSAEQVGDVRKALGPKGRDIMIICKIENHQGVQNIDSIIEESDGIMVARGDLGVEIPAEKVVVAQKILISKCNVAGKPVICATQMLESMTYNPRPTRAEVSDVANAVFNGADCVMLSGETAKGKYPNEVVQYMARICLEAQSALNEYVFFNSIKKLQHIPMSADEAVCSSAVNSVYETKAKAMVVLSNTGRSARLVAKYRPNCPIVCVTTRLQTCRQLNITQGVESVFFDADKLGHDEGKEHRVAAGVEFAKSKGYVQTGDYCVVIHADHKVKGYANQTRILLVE
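0.1 nM LmPK, 0.5 mM PEP, 0.1 mM ADP; 50 mM imidazole pH 7.2, 7 mM MgCl2, 50 mM KCl; 1 h RT. Kinase-Glo luminescence readout, normalized to no-enzyme (full inhibition) and uninhibited wells.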
RE007 growth inh: less growth of the S. pombe RE007 Vpr strain. S. pombe RE007 Vpr strain, BacTiter-Glo ATP luminescence, 24 h. Potency, µM (series often up to 92.2 µM), for the others: top-dose activity change, negative = less growth, hits mostly inhibitors. actives 0.21% (n = 360,000). AID 651644; active means well fitted falling curve with a large enough effect; inconclusive means small, poorly fitted or top-dose-only effect; inactive means no such curve, though single readings can be large or run the other way; further: on the % scale 0 is the no-effect control and ±100 the full control effect; nearly all actives have a fitted effect of over 50% in size
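Fission yeast RE007 carrying one integrated HIV-1 vpr copy, seeded at OD 0.01 in PMG+AL medium with 23 nL pinned compound. Grown 24 h at 30 degrees; viability read by BacTiter-Glo luminescence after 5 min.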
* = called active by the depositor; ? = inconclusive; . = no result shown; [ ] = remark or other dose. Unless noted, the call rests on the fitted dose curve; in most records, active means well fitted curve in the direction sought with a large enough effect; inconclusive means small, poorly fitted or top-dose-only effect, or another doubt; inactive means no such curve, though single readings can be large; an effect the other way counts as inactive or inconclusive. Potency means the concentration at half of the fitted maximal effect.

SMILES | NS1 inh | Tb PYK inh | LmPK inhibitor | RE007 growth inh
Cc1ccc(-c2nc(-c3ccncc3)no2)cc1 | -4% | 4% | -11% | -17%
Cc1cccc(-n2c(-c3ccco3)n[nH]c2=S)c1 | -1% | ? | 18µM* | 0%
c1ccc(-c2cc(-c3nc(-c4ccccn4)no3)c3ccccc3n2)cc1 | -14% | -13% | . | 1%
O=C(O)CCCn1c(=S)[nH]c2c(sc3ccc([N+](=O)[O-])cc32)c1=O | . | 20µM* | ? | 0%
CC1=CN2C(=N)/C(=C/c3ccc([N+](=O)[O-])o3)C(=O)N=C2S1 | -23% | -30% | -2% | 32µM*
Cc1c(C(=O)Nc2ccc3c(c2)OCCO3)cnn1C | -8% | 1% | -4% | -7%
Cc1cc(C(=O)N/N=C/c2ccc3c(c2)OCO3)c(C)o1 | -8% | 4% | 14µM* | ?
S=c1[nH]nc(Cc2cccs2)n1-c1ccccc1Cl | -3% | ? | 10µM* | 10%
Cc1nc(NC(=O)c2ccco2)sc1C(=O)O | -7% | 25µM* | 25µM* | ?
COc1ccc(NC(=S)N2CCCC2)cc1 | 6% | -22% | 2% | -1%
CC(=O)/C=C/c1ccc2ccccc2n1 | -168% | -6% | -27% | 25µM*
Clc1ccccc1/C=C/c1nc(-c2ccccn2)no1 | -6% | -14% | 4µM* | ?
Cc1[nH]c2ccccc2c1SCc1n[nH]c(=S)n1C | ? | ? | 7.9µM* | 21%
S=c1[nH]nc(-c2cccnc2)n1-c1ccccc1 | 0% | ? | -25% | -9%
Cc1ccc(-c2n[nH]c(=S)n2-c2ccccc2)cc1 | -2% | ? | ? | 18%
Cn1c(-c2ccc(C(C)(C)C)cc2)n[nH]c1=S | -2% | ? | -23% | -22%
Cc1ccccc1-n1c(-c2ccco2)n[nH]c1=S | 11% | ? | ? | -14%
Cc1cc(NC(=O)c2ccc3c(c2)OCO3)ccc1NC(=O)c1ccco1 | 1% | -9% | 14µM* | -16%
O=C(O)C1CSC(c2coc3ccccc3c2=O)N1 (stereo unspecified) | -33% | -11% | -2% | 40µM*
Cc1cc[c]([Sb]2[O]C([C@H](O)[C@H](O)C(=O)O)[C@@H](CO)[O]2)cc1 (stereo partly specified) | 2% | . | . | .
Cc1cc(C(=O)Nc2ccccc2)oc1C | -26% | -1% | 16µM* | -19%
COC(=O)C1=C(C(=O)OC)[C@@H]2Nc3ccccc3[C@@]23C[C@@H](C(=O)OC)N(S(=O)(=O)c2ccc4c(c2)OCCN4C)C3=N1 | . | . | -4%[11.5 µM] | .
O=C(Nc1ccccc1)c1cc2ccccc2o1 | -22% | -6% | 14µM* | ?
O=C(Nc1ccc(F)c(F)c1)c1ccc(=O)n(Cc2ccc(F)cc2)c1 | . | 1% | . | .
COc1cc(/C=N/N2CCN(Cc3ccc(C)cc3)CC2)cc(OC)c1O | 21% | 14µM* | -3% | 14%
SMILES | NS1 inh | Tb PYK inh | LmPK inhibitor | RE007 growth inh
Cc1ccc(N=Nc2cc(C)ccc2N)cc1 | -7% | -22% | 14µM* | -26%
COc1ccc(-c2cc(C(=O)Nc3c(C)nn(Cc4ccc(F)cc4)c3C)no2)cc1OC | . | 2% | . | .
CCCCOc1cccc(-c2cc(C(=O)NNC(=S)NCC)c3ccccc3n2)c1 | 4% | 3% | 7% | -13%
O=C(CCN1CCOCC1)c1ccc2c(c1)OCCO2 | -31% | 6% | 0% | 13µM*
Cc1ccc(N=c2ssnc2Cl)cc1 | -118% | 28µM* | -16% | -92%
COC(=O)Nc1ccc(-c2nc(N3CCOCC3)c3cnn(C4CCN(C(=O)OC)CC4)c3n2)cc1 | . | -1% | . | .
COc1ccccc1N(C(C)=O)C1=C(Cl)C(=O)c2ccccc2C1=O | . | ? | . | 13µM*
CCOC(=O)c1cc(S(=O)(=O)Nc2ccc(OC)c(Cl)c2)[nH]n1 | . | -15% | . | .
COc1ccc(S(=O)(=O)c2c(Nc3ccc(C)cc3)sc(C(=O)c3ccc4c(c3)OCO4)c2N)cc1 | . | 0% | . | .
O=C1S/C(=C/c2ccc(N3CCOCC3)o2)C(=O)N1Cc1c(F)cccc1Cl | -1% | ? | 3% | -8%
Cc1[nH]c(=S)c(C#N)c2c1CCCC2 | . | 3.5µM* | 5% | 69%
Cc1ccc(Nc2c(-c3ccc(N4CCOCC4)cc3)nc3c(C)cccn23)cc1 | . | -5% | . | .
COc1ccc(CCCc2nnc(SCC(=O)Nc3cc(F)ccc3C)o2)cc1 | . | -1% | . | .
COc1cc2c3cc1Oc1cc(ccc1O)C[C@@H]1c4c(cc(OC)c(O)c4Oc4ccc(cc4)C[C@H]3[N+](C)(C)CC2)CC[N+]1(C)C | -5% | . | . | .
CSC1=NSC2=NC(=O)/C(=C/c3coc4ccccc4c3=O)C(=N)N12 | -12% | -11% | 0% | 40µM*
S=c1[nH]nc(-c2cccs2)n1C1CCCCC1 | 7% | 7.1µM* | 3.5µM* | -2%
COc1cc(N=c2ssnc2Cl)c(OC)cc1Cl | -166% | 11µM* | -4% | ?
O=C1S/C(=C\c2ccc(N3CCOCC3)o2)C(=O)N1c1ccccc1 | . | 28µM* | 3% | -7%
Oc1ccccc1N=N/C(=N/Nc1ccccc1O)c1ccccc1 | . | -5% | . | -5%
Oc1c(/C=N/c2ccccn2)sc2ccccc12 | -71% | -19% | 6.3µM* | -15%
Nc1ccn([C@@H]2O[C@H](COC(=O)C34CC5CC(CC(C5)C3)C4)[C@@H](O)[C@@H]2O)c(=O)n1 | -3% | . | . | .
O=C(Nc1ccccc1)c1ccc2c(c1)OCCO2 | -176% | -17% | 14µM* | 0%
COc1ccc(-c2ccc(SC)nn2)cc1 | . | ? | 14µM* | ?
COc1ccc(C(=O)Nc2cccc(NC(C)=O)c2)cc1 | . | -11% | . | 9%
O=C(Nc1cc(C(=O)N2CCCC2)ccc1N1CCCC1)c1ccccc1F | -10% | 1% | -23% | 4%
SMILES | NS1 inh | Tb PYK inh | LmPK inhibitor | RE007 growth inh
CCn1c(CN2CCN(c3cccc(Cl)c3)CC2)nc2c1c(=O)[nH]c(=O)n2C | . | 3% | . | .
COC(=O)c1ccc2nc(-c3ccco3)c(Cc3ccc(C)cc3)n2c1 | . | ? | . | -16%
O=C(Nc1nc2ccccc2[nH]1)c1ccc(F)cc1 | -33% | -29% | 13µM* | -22%
Nc1sc(-c2ccccc2)cc1-c1n[nH]c(=S)n1C1CCCCC1 | ? | -24% | -4% | -1%
O=C(CSc1ccc2ccccc2c1)NCCc1ccc(O)c(O)c1 | . | 32µM* | -1% | 14%
COc1cccc(C(=O)Nc2cccc(OCC(=O)O)c2)c1 | -2% | -19% | 35µM* | -11%
COc1ccc(NC(=O)N2CCCC3(CCN(S(=O)(=O)c4ccccc4)CC3)C2)cc1 | . | 1% | . | .
O=c1c2ccccc2ncn1-c1ccc(Cl)cc1Cl | -4% | -5% | 3% | -15%
C#C[C@]1(O)CC[C@@H]2[C@H]3CCC4=CC(=O)CC[C@H]4[C@H]3C(=C)C[C@@]21CC | . | -6% | . | .
N#Cc1cccc(NC(=O)N2CC3(CCN(C(=O)c4ccco4)CC3)C2)c1 | . | -7% | . | .
C[C@H]1Cc2c(-c3ccccc3)nc3c(c2CO1)CN(C(=O)c1cccnc1)CC3 | . | . | -7%[11.5 µM] | .
N#CCNC1CC(=O)N(c2ccc(F)cc2)C1=O (stereo unspecified) | -8% | -5% | 0% | 25µM*
